# Compounds with a hit are over-represented: about 19% of the library has one in this group of screens.
# TDP1 cell noCPT: qHTS for Inhibitors of human tyrosyl-DNA phosphodiesterase 1 (TDP1): qHTS in cells in absence of CPT | DT40 Tdp1-/- hTDP1 cells, no CPT, ATP luminescence, 48 h | 420,000 tested, 15% active | AID 686978, 2013 | Potency, µM (highest dose often 46.2 µM), for the others: at the highest dose activity change, negative = growth inhibition, hits mostly inhibitors; further: potency means the concentration at half of the fitted maximal effect; nearly all actives have a fitted effect of over 55% in size
#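 No-CPT arm: Tdp1-/-;hTDP1 DT40 cells (400/well) plus compounds, incubated ≥48 hr at 37 °C. Readout CellTiter-Glo luminescence.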
# DT40 TDP1 CPT: DT40-hTDP1 cell growth loss with CPT; 420,000 tested, 12% active; chicken DT40 Tdp1-/-;hTDP1 cells + 20 nM CPT, ATP luminescence, 48 h; Potency, µM (highest dose often 46.2 µM), without a hit: top-dose activity change, negative = growth inhibition, actives largely listed as inhibitors; further: potency means the concentration at half of the fitted maximal effect; nearly all actives have a fitted effect of over 55% in size
#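 Chicken DT40 Tdp1-/- cells complemented with human TDP1, 400 cells/well, exposed to compounds plus 20 nM camptothecin for at least 48 h at 37 C; viability read as ATP content by CellTiter-Glo luminescence.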
# HT1080NT lethal: kills 2HG-producing HT-1080-NT fibrosarcoma cells; HT-1080-NT fibrosarcoma viability, CellTiter-Glo ATP luminescence, 48 h; Potency, µM (highest dose often 46.1 µM), without a hit: at the highest dose activity, negative = less viability, hits mostly cytotoxic; 360,000 tested, 1.6% active; AID 686970;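 further: NT is the 2HG producing partner of a matched IDH1 knockdown line; potency means the concentration at half of the fitted maximal effect; 0% = DMSO-treated cells and -100% = media-only wells without cells; nearly all actives have a fitted effect of over 55% in size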
#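 A 48-hour cytotoxicity screen used HT-1080-NT cells plated 2 hours before compound delivery. ATP-based CellTiter-Glo luminescence measured viability, normalized to DMSO and no-cell controls.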
# HT1080 IDH1KD tx: kills HT-1080 cells with IDH1 knockdown. HT-1080 IDH1 knockdown viability, ATP luminescence, 48 h. Potency, µM (series often up to 46.1 µM), without a hit: top-dose activity, negative = toxicity, hits mostly cytotoxic. 360,000 tested, 2% active;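 further: potency means the concentration at half of the fitted maximal effect; 0% = DMSO wells and -100% = cell-free medium wells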
#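 Assay cells: HT-1080 with IDH1 knockdown, 750 per well, RPMI/5% FBS. Exposure: 48 h at 37 °C following 2 h pre-incubation. Read: CellTiter-Glo luminescence; fitted concentration-response, curve class assigned.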
# IL1B secr inh: blocks inflammasome-driven IL-1 beta release; AID 743279; 360,000 tested, 4.7% active; activity change, % at 57.5 µM; THP-1 LPS/ATP IL-1B secretion, AlphaLISA, 16 h; active compounds read low; in the data active means activity change below about -50%; inconclusive means mostly about -30% to -49%
#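 THP-1 cells pretreated 1 hr with compounds (up to 57.5 uM final), then stimulated with LPS (250 ng/mL final) plus ATP (1.25 mM final); secreted IL-1B measured by AlphaLISA after 16 hr, decreased signal indicating inhibition.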
# Starred values were filed as active, the others as inactive; ? = inconclusive; / = no result shown; [ ] = another dose, or the depositor's remark. Unless noted, the call rests on the fitted dose curve; in most records, active means well fitted curve in the direction sought with a large enough effect; inconclusive means small, poorly fitted or top-dose-only effect, or another doubt; inactive means no such curve, though single readings can be large; an effect the other way counts as inactive or inconclusive. Unless noted, on the % scale 0 is the no-effect control and ±100 the full control effect.
SMILES,TDP1 cell noCPT,DT40 TDP1 CPT,HT1080NT lethal,HT1080 IDH1KD tx,IL1B secr inh
CC(C)C(=O)N1CCN(c2ccc(NC(=O)COc3ccccc3[N+](=O)[O-])cc2)CC1,18µM*,15µM*,?,?,-90*
Cc1cc(C)c2nc(-c3cccc(Cl)c3)c(C)c(C(=O)N3CCOCC3)c2c1,?,?,-13%,?,-82*
Cc1ccccc1NC(=O)c1ccc2nc(N3CCOCC3)sc2c1,15µM*,18µM*,0%,-1%,-26
COC(=O)C1(C(F)(F)F)C2C=CC(C2)N1S(=O)(=O)c1ccc(C)cc1 (stereo unspecified),21µM*,23µM*,4%,-9%,15
COc1cc(CNC2CCCC2)cc(Cl)c1OCc1ccccc1Cl,23µM*,23µM*,?,?,-94*
Cc1c(CCO)c(=O)[nH]n1S(=O)(=O)c1ccc([N+](=O)[O-])cc1,7%,?,18%,5%,6
CC(C)C[C@H](N)c1nnc(S(=O)(=O)Cc2cccc(F)c2)o1,5.8µM*,5.8µM*,?,?,?
COc1ccc(CCNC(=O)c2cc(C(C)C)on2)cc1OC,?,?,7%,10%,-15
Cc1ccc(C(c2nnnn2CS(=O)(=O)c2ccc(C)cc2)N2CCCC2)cc1 (stereo unspecified),1%,-27%,10%,7%,-24
CC1CCCCN1C(=O)C1CCN(c2nc(-c3ccccc3)nc3c2CCC3)CC1 (stereo unspecified),15µM*,21µM*,-1%,11%,-15
COc1ccc(CN2C(=O)c3cccnc3C2=O)cc1S(=O)(=O)NC1CCCCC1C (stereo unspecified),10%,11%,3%,6%,11
C/C(=N\N1C(=O)c2ccccc2NC1c1ccco1)c1ccccc1O (stereo unspecified),12µM*,-87%,?,?,69
Cc1c(C)c2ccc(OCC(=O)Nc3cccnc3)c(C)c2oc1=O,18µM*,?,3%,13%,9
O=C(O)[C@H](O)[C@@H](O)[C@H](O[C@@H]1O[C@H](CO)[C@H](O)[C@H](O)[C@H]1O)[C@H](O)CO,3%[21.1 µM],-1%[21.1 µM],/,/,/
O=C(COc1ccccc1Cl)NC(=S)Nc1cccc(NC(=O)c2ccccc2Cl)c1,-20%,-10%,-10%,0%,1
CCCN1C2=NCCCN2c2ccccc21,-6%,2%,13%,3%,22
COc1ccc(C2Oc3cc(OC)cc(OC)c3CC2O)cc1 (stereo unspecified),16µM*,?,/,/,/
CC(C)C(NC(=O)c1ccccc1F)C(=O)Nc1nccs1 (stereo unspecified),-25%,5%,1%,2%,-6
COc1ccc(-c2nc3ccc(Br)cn3c2Cc2cccc(F)c2)cc1OC,?,?,-27%,-20%,-14
Cc1ccc(S(=O)(=O)N2CCCCC2)cc1C(=O)N(C)CCOc1ccccc1,-13%,-25%,27%,0%,1
COc1cc(-c2csc(C)n2)ccc1O,-5%,-24%,22%,15%,7
COc1ccc(C(O)c2ncc(-c3ccccc3F)[nH]2)cc1 (stereo unspecified),-21%,?,9%,-3%,12
CCc1ccc(/C=C2\SC(=S)N(CCCC(=O)Nc3ccc(C(=O)O)cc3)C2=O)cc1,-7%,-13%,-2%,-2%,0
COc1ccc(C2(C)NC(=O)N(CC3CCCCC3)C2=O)cc1 (stereo unspecified),-7%,9%,4%,0%,36
Cc1ccc(C(=S)N2CCCCCC2)cc1,23µM*,16µM*,14%,6%,13
CCOC(=O)Cn1nc(/C=C/c2ccc(C)cc2)ccc1=O,23µM*,?,3%,15%,-28
CC(=O)Nc1ccc2nc(SCCOc3ccc(C)cc3)sc2c1,?,-19%,/,/,/

# Screening data as filed in PubChem.
